The entries come from a sample that favours hits as a whole.
CHX counter = Cycloheximide Counterscreen for Small Molecule Inhibitors of Shiga Toxin | cell reporter, cycloheximide protein synthesis inhibition counterscreen | max response, % | 12% of 300,000 active; in the data active = max response mostly above about 13%, no sharp cut-off; inactive = mostly below about 14%; also: read at 38.3 µM for the half of the compounds with a filed dose; 0% is about no effect
AmpC no deterg = qHTS Inhibitors of AmpC Beta-Lactamase (assay without detergent) | 0.52% of 330,000 active | P00811 | AmpC nitrocefin hydrolysis, absorbance 480 nm, 0.0001% Triton | Potency, µM (doses to about 57.1 µM), for inactives: at the top dose activity change, negative = inhibition, usual class: inhibitors;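 also: potency is read from the fitted curve at half-maximal effect; plate controls were no compound for no effect and no enzyme for full effect; nearly all actives have a fitted effect of over 20% in size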
Target sequence (P00811 whole entry, looked up): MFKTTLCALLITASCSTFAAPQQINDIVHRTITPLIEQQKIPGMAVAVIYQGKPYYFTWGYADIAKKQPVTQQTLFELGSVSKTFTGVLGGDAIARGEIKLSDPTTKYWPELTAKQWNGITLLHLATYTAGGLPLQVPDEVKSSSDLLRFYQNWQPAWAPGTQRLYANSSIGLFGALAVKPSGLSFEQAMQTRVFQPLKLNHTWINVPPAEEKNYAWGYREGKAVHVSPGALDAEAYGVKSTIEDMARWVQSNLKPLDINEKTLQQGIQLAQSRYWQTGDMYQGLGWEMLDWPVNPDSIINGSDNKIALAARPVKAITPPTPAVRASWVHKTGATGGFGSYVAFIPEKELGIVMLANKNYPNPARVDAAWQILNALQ
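AmpC (5.3 nM in the dispensed reagent) in 20 mM phosphate pH 7.0 with 0.01% (detergent screen) or 0.0001% Triton X-100 was preincubated with compounds for 15 min at room temperature. Nitrocefin was then added from an 800 uM solution, and hydrolysis was followed at 480 nm.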
AmpC detergent = qHTS Inhibitors of AmpC Beta-Lactamase (assay with detergent); Potency, µM (doses to about 114 µM), without a hit: at the highest dose activity change, negative = inhibition, hits mostly inhibitors; AmpC hydrolysis of nitrocefin, absorbance 480 nm, 0.01% Triton; 0.041% of 370,000 active; P00811;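 also: potency is read from the fitted curve at half-maximal effect; 0% = no-compound wells and -100% = no-enzyme wells; nearly all actives have a fitted effect of over 25% in size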
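AmpC (5.3 nM in the dispensed reagent) in 20 mM phosphate pH 7.0 with 0.01% (detergent screen) or 0.0001% Triton X-100 was preincubated with compounds for 15 min at room temperature. Nitrocefin was then added from an 800 uM solution, and hydrolysis was followed at 480 nm.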
AMA1-RON2 inh = qHTS for Inhibitors of AMA1-RON; Towards Development of Antimalarial Drug Lead: Primary Screen; AlphaScreen AMA1-biotinylated RON2 peptide binding; 0.2% of 360,000 active; AID 720542, 2013; Potency, µM (titrated, usually from 58.2 µM), for inactives: top-dose activity change, negative = inhibition, most hits filed as inhibitors; Plasmodium falciparum AMA1 (3D7) - RON2 peptide interaction;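 also: potency is read from the fitted curve at half-maximal effect; 0% = vehicle wells and -100% = peptide control; nearly all actives have a fitted effect of over 45% in size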
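AMA1 (3D7) with his tag at 25 nM final met compounds first, then biotinylated RON2 peptide at 25 nM; detection used donor plus acceptor beads, 10 µg/mL apiece, read by AlphaScreen after 30 min at room temperature.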
Shiga inhibitor = A qHTS for Small Molecule Inhibitors of Shiga Toxin; Vero cells, Shiga toxin protein synthesis inhibition reporter; inhibition, % at 38.7 µM; 9.2% of 290,000 active; AID 2315, 2010; in the data active = inhibition mostly above about 28%, no sharp cut-off; inactive = mostly below about 43%; also: 0% is about no effect
SARS PLpro yeast = qHTS of Yeast-based Assay for SARS-CoV PLP. S. cerevisiae expressing SARS-CoV PLpro, growth rescue. Potency, µM (highest dose often 32.9 µM), for inactives: at the top dose activity, positive = growth rescue, hits mostly activators. 0.19% of 330,000 active; calls by dose curve; also: potency is read from the fitted curve at half-maximal effect; 0% is about no effect; nearly all actives have a fitted effect of over 55% in size
An asterisk follows results filed as active; ? = inconclusive; . = no result given; + = active, no number. Unless noted, calls follow the shape of the dose curve; as a rule, active = well fitted curve in the direction sought with a large enough effect; inconclusive = small, poorly fitted or top-dose-only effect, or another doubt; inactive = no such curve, though single readings can be large; an effect the other way counts as inactive or inconclusive.

SMILES | CHX counter | AmpC no deterg | AmpC detergent | AMA1-RON2 inh | Shiga inhibitor | SARS PLpro yeast
CCN(CC)c1ccc(NC(=O)c2cccnc2)cc1 | 38.5* | . | -3.8% | -27.2% | 60.8* | .
Cc1ccc(O)c(-c2cc(-c3cccc(Br)c3)n[nH]2)c1 | 45.1* | 42.7% | -2.4% | 94.8% | 97.6* | 0.0%
O=C(Nc1ccc(N2CCOCC2)cc1)NC1CCCCC1 | 17.9* | -12.0% | -7.8% | -3.7% | 67.4* | 5.5%
O=c1c2ccccc2nc(/C=C/c2cccnc2)n1Cc1ccccc1 | -2.9 | 26.0% | -6.2% | 31.6µM* | -15.9 | -2.9%
Cc1c(C=C2C(=O)c3ccccc3C2=O)cc(C#N)n1C | 2.0 | -13.4% | -1.8% | -2.5% | -3.9 | 0.9%
O=C(NCC(=O)N(Cc1cccs1)C(C(=O)NC1CCCC1)c1ccncc1)c1ccco1 (centres undefined) | 0.5 | 31.3% | -6.4% | 11.8% | 8.5 | -2.5%
O=C(/C=C/c1ccccc1Cl)c1cccnc1 | 5.5 | -8.6% | 3.8% | -1.7% | 2.8 | -42.6%
C#CCN(C)[C@H](C)Cc1ccccc1 | -4.0 | -16.7% | -4.7% | -0.5% | -7.1 | 6.4%
Cc1cccc(-n2ncc3c(NCCCN4CCCC4=O)ncnc32)c1 | 58.1* | 115.5% | 3.9% | -1.2% | 77.1* | -2.5%
O=C(COC(=O)CCC(=O)c1cccs1)NCCc1ccccc1 | . | -36.1% | . | -3.7% | . | -0.5%
CC(=O)c1ccc(NC(=O)c2cc(CC(C)C)on2)cc1 | 18.1* | 50.1µM* | ? | 16.2% | + | 0.0%
Cc1ccc(S(=O)(=O)Oc2ccc3ccc(O)cc3c2)cc1 | 28.8* | -49.6% | -0.4% | 2.9% | . | -4.3%
CC1CCCN(C(=O)CSc2nnc(-c3ccc(S(=O)(=O)N4CCOCC4)cc3)n2C)C1 (centres undefined) | -4.3 | 26.2% | -14.2% | -8.5% | 5.5 | 11.4%
COc1ccc(NC(=O)CSc2nnc(-c3ccccc3C)n2N)cc1 | -2.2 | -24.8% | -0.5% | 10.4% | -1.7 | -10.3%
COc1cc(/C=C(/C#N)C(=O)Nc2ccccc2)c(Br)cc1OCc1ccc(C(=O)O)cc1 | 7.2 | -6.6% | 3.8% | 9.7% | 10.7 | -0.7%
CCC1CCC/C1=N\NC(=O)c1ccccc1Cl (centres undefined) | . | . | . | 13.6% | . | .
Cc1ccc(C(=O)Nc2c[nH]c(=O)[nH]c2=O)cc1 | 16.3 | -5.9% | ? | 13.2% | . | -5.8%
N/C(=N\OC(=O)/C=C/c1ccccc1)c1ccncc1 | 21.4* | 18.7% | -11.0% | 2.1% | 70.7* | -7.4%
O=S(=O)(c1ccc(Br)cc1)c1cnc2ccccc2n1 | 7.5 | -23.5% | 2.1% | -26.9% | -6.2 | -0.8%
O=C(c1cc2nc(C3CC3)cc(C(F)F)n2n1)N1CCOCC1 | 9.6 | -7.5% | 0.7% | -1.7% | 32.5* | -2.1%
O=C1c2ccccc2NC(c2ccco2)N1O (centres undefined) | 9.6 | -7.4% | -6.6% | 2.1% | 47.1 | -3.6%
O=C(Nc1ccc2c(c1)C(=O)NC2=O)c1ccccc1Cl | 12.1 | -19.2% | ? | -1.2% | 5.7 | 8.1%
COc1cccc(/C(O)=C2/C(=O)C(=O)N(CCN3CCOCC3)C2c2cccs2)c1 (centres undefined) | 23.0* | -19.0% | -12.8% | -14.2% | 19.6 | -1.4%
Cc1csc(NC(=O)Cc2ccc(Cl)cc2)n1 | . | . | . | -4.0% | . | .
CCN1CCN(C(c2cccs2)C(C)NC(=O)NC2CCCCC2)CC1 (centres undefined) | -1.7 | 44.7µM* | ? | -7.8% | 2.3 | 5.7%
SMILES | CHX counter | AmpC no deterg | AmpC detergent | AMA1-RON2 inh | Shiga inhibitor | SARS PLpro yeast
COc1nc(Nc2ccc3c(c2)OCO3)nc(OC)n1 | 17.1 | -10.0% | ? | 7.5% | 51.0* | -25.4%
COc1cccc(C2CC(c3ccc(Cl)cc3)Nc3nc(N)nn32)c1 (centres undefined) | 4.1 | 36.9% | -12.1% | -0.1% | 2.5 | 22.5%
COc1ccc(C)cc1NC(=O)C1CC1c1ccccc1 (centres undefined) | . | . | . | -13.5% | . | .
O=C(c1cccc([N+](=O)[O-])c1)c1cc2ccccc2o1 | 17.4 | -15.1% | ? | -7.6% | 9.0 | 27.1%
COc1ccc(-c2cc(-c3ccc(OC)cc3)nc(-c3ccc4c(c3)NC(=O)CO4)c2)cc1 | 2.0 | -8.4% | -5.0% | -6.1% | 15.1 | -2.3%
COc1ccc2cc(C(=O)NCc3ccco3)c(=Nc3ccc(C(=O)O)cc3)oc2c1 | 54.9* | -7.7% | -9.1% | -11.3% | 112.1* | -6.3%
CS(=O)(=O)Nc1cccc(C2=NN(S(=O)(=O)c3ccccc3)C(c3ccco3)C2)c1 (centres undefined) | 16.4* | -47.7% | 3.0% | -9.7% | 36.7 | 1.7%
Cc1cccn2c(=O)c(C(=O)N3CCN(c4ccccc4)CC3)cnc12 | . | . | 5.9% | . | . | .
Cc1nc(-c2ccc(S(=O)(=O)Oc3ccccc3Cl)s2)cs1 | 26.0* | -46.4% | 0.0% | -0.9% | 33.3* | 0.1%
Cc1ccc2nc(-c3ccc(N4C(=O)CC(N5CCC(C(N)=O)CC5)C4=O)cc3)sc2c1 (centres undefined) | 25.6* | 147.3% | -11.4% | . | 32.9 | -85.5%
c1ccc(CCc2nc3ccccc3[nH]2)cc1 | 40.8* | -11.6% | 5.7% | 0.0% | 78.2* | 0.5%
Cc1csc(NC(=O)Cc2ccc(Br)cc2)n1 | 31.3* | -44.6% | -8.8% | 8.5% | 61.0 | -10.3%
Cc1ccc(S(=O)(=O)Oc2ccccc2)cc1 | . | . | . | 16.6% | . | .
O=C1CCCN1CCCNc1ncnc2c1cnn2-c1ccc(Cl)cc1 | 27.6* | 9.6% | ? | -4.1% | 28.5* | 0.3%
COc1ccc(OCC(=O)OC(C)CN2CCOCC2)cc1 (centres undefined) | 8.1 | -12.4% | 5.9% | 7.5% | 25.3 | 13.8%
CC#CC#Cc1cccc(=O)o1 | 25.4* | -6.7% | 2.7% | -10.2% | 61.1* | -0.8%
Brc1ccc(Sc2cnc3ccccc3n2)cc1 | 33.3* | . | 0.3% | 75.5% | 75.7* | .
CCOc1cc(C2/C(=C(/O)c3ccc(OC(C)C)cc3)C(=O)C(=O)N2CCCOC)ccc1O (centres undefined) | 48.3* | -29.6% | -5.5% | -11.6% | 87.1* | 1.4%
CCOc1ccc(N2C(=O)CC(SC(=NC)Nc3cccc(OC)c3)C2=O)cc1 (centres undefined) | 0.3 | -12.6% | -0.5% | -10.2% | -6.3 | -0.1%
COc1cc(Cn2c(=O)sc3ccccc32)ccc1OC(C)C | . | . | -4.8% | . | . | .
Cc1cc(/C=C2\C(=O)NC(=S)N(C)C2=O)c(C)n1C1CCCCC1 | 12.8* | -13.7% | -0.7% | -1.1% | 20.6 | 14.5%
Cc1nc2cc(CO)ccc2s1 | -2.0 | 0.3% | 0.9% | 1.3% | 12.6 | 10.0%
Clc1ccc(Sc2cnc3ccccc3n2)cc1 | 38.0* | . | 3.9% | 95.1% | 85.3* | .
